In the library only some 3.5% were active in any assay of this set; here they are far more common.
GPR151 activ – activators of human GPR151, primary screen, cell-based, PathHunter beta-arrestin, luminescence; PathHunter beta-arrestin GPR151 cells; actives 1% (n = 650,000); G-protein coupled receptor 151 (Homo sapiens), Q8TDV0; AID 1508602, 2020; activation, % at 11.2 µM; in the data active = activation above about 4.9%;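 also: 0% = median of compound wells and 100% = cells with positive control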
TEAD-YAP block – TEAD-YAP interaction inhibition, primary screen, TEAD-YAP interaction inhibitor project, luminescence, HEK-TIYL cells | TEAD-Gal4/YAP UAS-luciferase luminescence | actives 1.4% (n = 640,000) | inhibition, % at 9.12 µM; in the data active = inhibition above about 32%;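 also: 0% = median of test compound wells and 100% = reference inhibitor wells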
MITF primary – MITF inhibitors, primary screen, biochemical, AlphaScreen, human. Microphthalmia-associated transcription factor (Homo sapiens), O75030. AlphaScreen MITF homodimerization, bead proximity signal. inhibition, % at 2.6 µM. actives 0.91% (n = 650,000). AID 1259374, 2018; in the data active = inhibition above about 50%;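 also: 0% = vehicle wells with protein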
Target sequence (O75030 whole entry, looked up): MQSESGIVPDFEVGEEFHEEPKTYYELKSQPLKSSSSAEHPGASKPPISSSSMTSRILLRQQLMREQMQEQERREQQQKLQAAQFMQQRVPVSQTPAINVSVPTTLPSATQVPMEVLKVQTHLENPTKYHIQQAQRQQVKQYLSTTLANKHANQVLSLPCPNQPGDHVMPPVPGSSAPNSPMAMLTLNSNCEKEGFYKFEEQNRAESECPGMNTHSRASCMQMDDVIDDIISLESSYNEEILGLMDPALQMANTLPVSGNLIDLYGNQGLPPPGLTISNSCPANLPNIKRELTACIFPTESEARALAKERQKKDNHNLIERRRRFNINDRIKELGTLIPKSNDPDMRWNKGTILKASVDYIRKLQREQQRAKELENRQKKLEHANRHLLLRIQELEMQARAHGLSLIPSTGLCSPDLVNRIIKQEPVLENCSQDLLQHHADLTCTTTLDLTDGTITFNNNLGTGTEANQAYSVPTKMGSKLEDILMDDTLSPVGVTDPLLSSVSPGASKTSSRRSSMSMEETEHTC
FBW7 activator – FBW7 E3 ligase activators, primary screen, biochemical, AlphaScreen, human; normalized activity (activation), % at 26.1 µM; AlphaScreen FBW7–phospho-cyclin E peptide binding, activator screen; AID 1259310, 2017; actives 0.13% (n = 650,000); F-box/WD repeat-containing protein 7 (Homo sapiens), Q969H0; in the data active = normalized activity above about 1.9%;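 also: purified mutant Fbw7 with reduced substrate affinity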
MITF inh conf – MITF inhibitors, retest of hits, confirmation, biochemical, AlphaScreen, triplicate; AlphaScreen MITF homodimerization, biotin/His-MITF beads; AID 1259372, 2018; actives 16% (n = 4,700); inhibition, % at 2.6 µM; shares compounds with MITF primary;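 active = inhibition above a cutoff derived from the DMSO control wells, cut at about 28% in these data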;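 also: 0% = MITF dimer wells with DMSO only; inhibitors lower the bead chemiluminescence by keeping MITF from dimerizing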
AS interf ctr – AlphaScreen optical interference compounds, counter-screen for MITF inhibitor project, biochemical, triplicate. AID 1259376, 2018. actives 7.6% (n = 4,700). inhibition, % at 2.6 µM. LysRS AlphaScreen counterscreen, signal interference. shares compounds with MITF primary;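 active = inhibition above a cutoff derived from the DMSO control wells, cut at about 30% in these data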
The depositor's hits bear a star; . = no result given.

SMILES | GPR151 activ | TEAD-YAP block | MITF primary | FBW7 activator | MITF inh conf | AS interf ctr
CC(=O)COC(=O)c1ccc2c(c1)C(=O)N(c1ccc([N+](=O)[O-])cc1)C2=O | 1 | -7 | 2 | 0 | . | .
CCC(CC)C(=O)Nc1ccc(O)cc1C(=O)O | 0 | -1 | 7 | 0 | . | .
CCOc1ccccc1N1CCN(CC(O)COCc2ccccc2OC)CC1 (stereo unspecified) | 1 | 0 | 74* | 0 | -6 | -1
Cc1ccc(C(=O)Cn2nnc(-c3ccc(N)cc3)n2)cc1 | -1 | 0 | 73* | 0 | 16 | 10
COCCn1nnnc1C(C(C)C)N1CCSCC1 (stereo unspecified) | 0 | 5 | 59* | 0 | 12 | 12
CN(C)CC(C)(C)CNC(=O)C1CCN(Cc2cccc(Br)c2)CC1 | 0 | 12 | 58* | 1 | -3 | -2
N#Cc1c(N)n(-c2ccccc2I)c2nc3ccccc3nc12 | 1 | 1 | 12 | 1 | . | .
COc1cccc(CN2CCN(Cc3cc(OC)cc(OC)c3)CC2)c1 | 0 | 6 | 80* | 0 | 17 | 20
O=C(O)CNC(=O)CC1S/C(=N/N=C2\CSC(=O)N2)NC1=O (stereo unspecified) | 3 | 3 | 88* | 0 | 80* | 100*
O=C(N/N=C\c1ccccn1)c1ccccn1 | -2 | -44 | 54* | -1 | 28* | 82*
O=C(O)C1CC(O)CN1S(=O)(=O)c1ccc(Cl)c(Cl)c1 (stereo unspecified) | -1 | 10 | 65* | 0 | -6 | -10
COc1cc(CN2CCN(Cc3cccnc3)CC2)cc(OC)c1O | -2 | 1 | 66* | 0 | 4 | 7
CS(=O)(=O)c1ccc2nc(NC(=O)COc3ccc(Cl)cc3Cl)sc2c1 | -1 | -1 | 74* | 0 | 10 | 7
Cc1ccc(N2C(=NC(=O)C(C)C)SC3CS(=O)(=O)CC32)cc1C (stereo unspecified) | 4 | 6 | 4 | 0 | . | .
COc1ccc(N2C(=O)C3CCCCC3C2=O)cc1NC(=O)c1ccc(Cl)cc1Cl (stereo unspecified) | 0 | 8 | 76* | 0 | 8 | 20
CCCCCc1nnc(NC(=O)C2CCCO2)s1 (stereo unspecified) | -1 | -52 | -8 | 0 | . | .
COc1ccc(OC)c(C2CC(=O)C3=C(C2)NC(=O)CC3c2c(F)cccc2Cl)c1 (stereo unspecified) | -1 | -6 | 24 | 1 | . | .
CC(C)c1ccc(N2C(=O)C3CC3C2=O)cc1 (stereo unspecified) | 0 | -2 | -1 | 0 | . | .
COc1cccc(CN2CCC(N3CCN(c4ccccc4)CC3)CC2)c1OC | 0 | 5 | 56* | 0 | -9 | -3
Cc1ccccc1NCc1ccc(O)c2ncccc12 | 1 | 17 | 68* | -2 | 62* | 97*
CSc1ccccc1NC(=O)CN(C)C(C)C(=O)NCc1ccc2c(c1)OCO2 (stereo unspecified) | 4 | 9 | 88* | 0 | -3 | 13
O=[N+]([O-])c1cc(C2C=C(c3ccc(Cl)cc3)Nc3nnnn32)ccc1Cl (stereo unspecified) | -1 | 0 | 65* | 0 | 8 | 7
COc1ccc2oc(=O)c(-c3nc(-c4ccccc4)c4cc(Cl)ccc4n3)cc2c1 | 1 | -23 | -2 | 0 | . | .
COc1ccc(N(CC(=O)N2CCCCC2)S(=O)(=O)c2ccc(C)cc2)cc1 | 2 | 3 | -3 | 0 | . | .
COc1cc(-c2nc3sc4c(c3c(=O)[nH]2)CCCC4)ccc1OC(=O)c1ccc(F)cc1 | 0 | 3 | 75* | 0 | -2 | -5
SMILES | GPR151 activ | TEAD-YAP block | MITF primary | FBW7 activator | MITF inh conf | AS interf ctr
c1ccc(CCCN2CCN(Cc3cccnc3)CC2)cc1 | -2 | -2 | 83* | 0 | 19 | 19
COc1ccc(-c2cn3c(C(=O)N4CCN(C/C=C/c5ccccc5)CC4)csc3n2)cc1 | 4 | 4 | -1 | 0 | . | .
CCCOc1ccc(-c2nn(-c3ccccc3)cc2/C=c2\sc3nc(-c4ccc(Cl)cc4)nn3c2=O)cc1C | 0 | -10 | 0 | 0 | . | .
CCCCCC(=O)NNC(=O)COc1ccc(Cl)cc1Cl | 0 | 7 | 2 | 0 | . | .
CN(C)c1cccc(Nc2nc(NCCO)c3ncn(-c4ccsc4)c3n2)c1 | -2 | 8 | 17 | 0 | . | .
Cn1cccc1CN1CCN(Cc2ccncc2)CC1 | -1 | 0 | 64* | 0 | -3 | 4
c1ccc(-c2ccc(SCc3cccnc3)nn2)nc1 | -3 | -29 | 85* | -2 | 99* | 100*
COc1cccc(C2=CC(c3ccccc3F)n3c(nc4ccccc43)N2)c1 (stereo unspecified) | 3 | -57 | 11 | 0 | . | .
COc1ccc(COCC(O)CNCCCn2ccnc2)cc1 (stereo unspecified) | -4 | -1 | 83* | 0 | 8 | -10
CC(NC(=O)/C(=C\c1ccc([N+](=O)[O-])cc1)NC(=O)c1ccco1)C(=O)O (stereo unspecified) | 2 | -5 | -13 | 0 | . | .
COc1cc(Br)cc2c1OC(c1ccc3c(c1)OCO3)C([N+](=O)[O-])=C2 (stereo unspecified) | -1 | -22 | 10 | 0 | . | .
CCCNC(=O)CSc1nc(-c2ccco2)cc(C(F)(F)F)n1 | 0 | 10 | 3 | 0 | . | .
O=S(=O)(c1cccs1)N1CCN(CC(O)COc2ccccc2F)CC1 (stereo unspecified) | -2 | -4 | 66* | 0 | -15 | -2
COc1c(C)cccc1C(=O)Nc1ccc(Br)c(C)n1 | 0 | -1 | 0 | 0 | . | .
O=C(CSc1nc(=O)n(Cc2ccncc2)c2c1CCCC2)NCc1ccco1 | -3 | 1 | -8 | 0 | . | .
Cc1ccccc1C1(CC(=O)N2CCC[C@H]2C(N)=O)CC(=O)N(Cc2ccncc2)C1=O (stereo partly specified) | -1 | -4 | -3 | 0 | . | .
Fc1ccccc1N1CCN(Cc2ccccn2)CC1 | -1 | -11 | 56* | 0 | -1 | 10
FC(F)(F)c1ccccc1CN1CCN(c2ncccn2)CC1 | 1 | 7 | 51* | 0 | 15 | 7
Cc1occc1C(=O)N/N=C/C1CC=CCC1 (stereo unspecified) | -4 | -45 | 81* | 0 | -10 | -5
CCN1CCN(CC(=O)c2ccc(OC(F)F)cc2)CC1 | 1 | -1 | 78* | 0 | 9 | 18
COc1ccc(OCc2n[nH]c(=S)n2-c2ccccc2F)cc1 | 4 | -5 | 5 | 0 | . | .
CN(CCc1ccccc1)C1CCCN(Cc2ccccn2)C1 (stereo unspecified) | 0 | 8 | 11 | 0 | . | .
COc1ccc(C(C)C)cc1S(=O)(=O)Nc1ccc(F)cc1 | 1 | 3 | 8 | 0 | . | .
